About 79,000 compounds went through this panel and 15% of them were active in at least one assay; those are over-represented in the sample as a whole. Values without a mark were called inactive. Activity calls are given as the source filed them. Rule as the data show it: active = growth inhibition above about 70%; inactive = the rest.

Test [1] in a line: NCI Yeast Anticancer Drug Screen. Data for the rad50 strain (AID 155).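 Also: 0% = growth of vehicle-only cultures of the same strain.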 The settings on record: S. cerevisiae rad50 strain growth inhibition, active compounds read high. In short, it runs like this: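 A DNA repair-deficient yeast mutant serves as the test organism; compound-induced growth inhibition is calculated against vehicle-treated cells.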
A short description of test [2]: NCI Yeast Anticancer Drug Screen. Data for the mec2-1 strain (AID 157). Particulars: S. cerevisiae mec2-1 strain, active compounds read high. A digest of the protocol: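 Each compound was tested on mec2-1 yeast, a strain altered in DNA damage repair or cell cycle control. Growth inhibition is reported relative to vehicle.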
Test [3] is described as follows: NCI Yeast Anticancer Drug Screen. Data for the sgs1 mgt1 strain (AID 161).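 Also: 0% = growth of cultures given vehicle only.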 The settings on record: S. cerevisiae sgs1 mgt1 strain, active compounds read high. In short, it runs like this: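 Genetically altered yeast, compound exposure, growth inhibition relative to vehicle.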
A short description of test [4]: NCI Yeast Anticancer Drug Screen. Data for the cln2 rad14 strain (AID 165).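 Also: 0% = growth equal to vehicle treated cultures.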 Particulars: S. cerevisiae cln2 rad14 strain, active compounds read high. A digest of the protocol:
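Test compounds were added to cln2 rad14 yeast cultures; inhibition of growth was then determined by comparison with vehicle treatment.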

Test [5] can be described thus: NCI Yeast Anticancer Drug Screen. Data for the bub3 strain (AID 167). The settings on record: S. cerevisiae bub3 mutant strain, active compounds read high. A digest of the protocol:
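Inhibition values come from growth of compound-treated mutant yeast normalised to vehicle-treated controls.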

Test [6] can be described thus: NCI Yeast Anticancer Drug Screen. Data for the mlh1 rad18 strain (AID 175). Particulars: S. cerevisiae mlh1 rad18 strain growth inhibition, active compounds read high. In short, it runs like this:
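Inhibition values reflect reduced growth of mutant yeast versus vehicle-treated controls following compound exposure; the mutations affect DNA damage repair.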

Setting [7] is: at 5.0 µM (retest, dose inferred, filed as 0.5).
Where [8] appears, read: at 50.0 µM (retest, dose inferred, filed as 5.0).

With `CCC1CCCCN1CC(C(C)=O)C(c1ccccc1)c1c(O)c2ccccc2oc1=O` (configuration not stated), the growth inhibition is 13% in test [1] (setting [7]); 13% in test [1] (setting [8]); 78.2% (active) in test [1] (at 50.0 µM); 0% in test [2] (setting [7]); 0% in test [2] (setting [8]); 64.8% in test [2] (at 50.0 µM). Also, the growth inhibition is 5% in test [3] (setting [7]); 5% in test [3] (setting [8]); 79.3% (active) in test [3] (at 50.0 µM); -6% in test [4] (setting [7]); -6% in test [4] (setting [8]); 72.5% (active) in test [4] (at 50.0 µM). Further, the growth inhibition in test [5] (setting [7]) is 6%; in test [5] (setting [8]), 6%; in test [5] (at 50.0 µM), 71.3% (active); in test [6] (setting [7]), 7%; in test [6] (setting [8]), 7%; in test [6] (at 50.0 µM) it was 75.3% (active).
With `O=[N+]([O-])C(Br)(Br)CCC(Br)(Br)[N+](=O)[O-]`, the growth inhibition in test [1] (setting [7]) was 99% (active); in test [1] (setting [8]), 99% (active); in test [1] (at 50.0 µM) it was 99.5% (active); in test [2] (setting [7]), 99% (active); in test [2] (setting [8]), 100% (active); in test [2] (at 50.0 µM), 99.8% (active). Further, the growth inhibition is 99% (active) in test [3] (setting [7]); 99% (active) in test [3] (setting [8]); 52.4% in test [3] (at 50.0 µM); 100% (active) in test [4] (setting [7]); 99% (active) in test [4] (setting [8]); 81.3% (active) in test [4] (at 50.0 µM). Besides, the growth inhibition in test [5] (setting [7]) was 100% (active); in test [5] (setting [8]) it was 100% (active); in test [5] (at 50.0 µM), 99.7% (active); in test [6] (setting [7]), 99% (active); in test [6] (setting [8]), 99% (active); in test [6] (at 50.0 µM) it was 99.5% (active).
As for `CC1=C[n+]2cc(C)ccc2Sc2c1ccc1ccccc21`, the growth inhibition was -2% in test [1] (setting [7]); 24% in test [1] (setting [8]); 64.3% in test [1] (at 50.0 µM); 11% in test [2] (setting [7]); 50% in test [2] (setting [8]); 74.7% (active) in test [2] (at 50.0 µM). Besides, the growth inhibition was -20% in test [3] (setting [7]); 10% in test [3] (setting [8]); 80.5% (active) in test [3] (at 50.0 µM); -2% in test [4] (setting [7]); 4% in test [4] (setting [8]); 28.8% in test [4] (at 50.0 µM). The growth inhibition in test [5] (setting [7]) was 0%; in test [5] (setting [8]), 29%; in test [5] (at 50.0 µM) it was 66.9%; in test [6] (setting [7]), -1%; in test [6] (setting [8]), 30%; in test [6] (at 50.0 µM), 79.5% (active).
For `c1cc2c(c(NC3=NCCN3)c1)CCCC2`, the growth inhibition in test [1] (setting [7]) was 12%; in test [1] (setting [8]), 18%; in test [1] (at 50.0 µM) it was -12.2%; in test [2] (setting [7]) it was 1%; in test [2] (setting [8]) it was -17%; in test [2] (at 50.0 µM), -18.9%. The growth inhibition is 1% in test [3] (setting [7]); 12% in test [3] (setting [8]); -7% in test [3] (at 50.0 µM); -21% in test [4] (setting [7]); -4% in test [4] (setting [8]); 33.1% in test [4] (at 50.0 µM). For the same compound, the growth inhibition in test [5] (setting [7]) is -26%; in test [5] (setting [8]) it was -7%; in test [5] (at 50.0 µM), -9.9%; in test [6] (setting [7]) it was 2%; in test [6] (setting [8]), 13%; in test [6] (at 50.0 µM) it was 7.65%.
For `COC1/C=C\C=C(/C)C(=O)NC2=CC(=O)C(NCCCl)=C(CC(C)CC(OC)C(O)C(C)/C=C(/C)C1OC(N)=O)C2=O` (configuration not stated), the growth inhibition in test [1] (setting [7]) is 24%; in test [1] (setting [8]), 97% (active); in test [1] (at 50.0 µM), 91% (active); in test [2] (setting [7]) it was 49%; in test [2] (setting [8]) it was 98% (active); in test [2] (at 50.0 µM), 92.3% (active). The growth inhibition in test [3] (setting [7]) was 89% (active); in test [3] (setting [8]), 99% (active); in test [3] (at 50.0 µM), 92.6% (active); in test [4] (setting [7]) it was 88% (active); in test [4] (setting [8]) it was 94% (active); in test [4] (at 50.0 µM), 90.4% (active). For the same compound, the growth inhibition is 87% (active) in test [5] (setting [7]); 98% (active) in test [5] (setting [8]); 90.5% (active) in test [5] (at 50.0 µM); 53% in test [6] (setting [7]); 98% (active) in test [6] (setting [8]); 89% (active) in test [6] (at 50.0 µM).
For `c1ccc2c[n+](CCCCCCCCCC[n+]3ccc4ccccc4c3)ccc2c1`, the growth inhibition is 67% in test [1] (setting [7]); 95% (active) in test [1] (setting [8]); 89.2% (active) in test [1] (at 50.0 µM); 70% (active) in test [2] (setting [7]); 98% (active) in test [2] (setting [8]); 91.2% (active) in test [2] (at 50.0 µM). Moreover, the growth inhibition was 79% (active) in test [3] (setting [7]); 98% (active) in test [3] (setting [8]); 90.5% (active) in test [3] (at 50.0 µM); 68% in test [4] (setting [7]); 98% (active) in test [4] (setting [8]); 83.7% (active) in test [4] (at 50.0 µM). The growth inhibition in test [5] (setting [7]) is 88% (active); in test [5] (setting [8]), 99% (active); in test [5] (at 50.0 µM), 91.3% (active); in test [6] (setting [7]), 72% (active); in test [6] (setting [8]) it was 94% (active); in test [6] (at 50.0 µM), 88.1% (active).
As to `O=C(O)C1(c2ccccc2)OC1c1ccccc1` (configuration not stated), the growth inhibition in test [1] (setting [7]) is 2%; in test [1] (setting [8]), 67%; in test [1] (at 50.0 µM), 47%; in test [2] (setting [7]), 0%; in test [2] (setting [8]), 82% (active); in test [2] (at 50.0 µM), 81.3% (active). Further, the growth inhibition in test [3] (setting [7]) is 3%; in test [3] (setting [8]) it was 71% (active); in test [3] (at 50.0 µM), 84.7% (active); in test [4] (setting [7]), 2%; in test [4] (setting [8]) it was 80% (active); in test [4] (at 50.0 µM) it was 79.8% (active). In addition, the growth inhibition in test [5] (setting [7]) was -6%; in test [5] (setting [8]) it was 93% (active); in test [5] (at 50.0 µM) it was 64.6%; in test [6] (setting [7]) it was -1%; in test [6] (setting [8]), 86% (active); in test [6] (at 50.0 µM), 84.3% (active).
For the compound `CCC1(O)C(=O)OCc2c1cc1n(c2=O)Cc2cc3ccc(C#N)cc3nc2-1` (configuration not stated), the growth inhibition in test [1] (setting [7]) is 71% (active); in test [1] (setting [8]), 57%; in test [1] (at 50.0 µM) it was 51%; in test [2] (setting [7]), 11%; in test [2] (setting [8]) it was -6%; in test [2] (at 50.0 µM), -20.8%. The growth inhibition in test [3] (setting [7]) was 11%; in test [3] (setting [8]), -132%; in test [3] (at 50.0 µM), -30.6%; in test [4] (setting [7]), 10%; in test [4] (setting [8]), -5%; in test [4] (at 50.0 µM), -16.7%. The growth inhibition in test [5] (setting [7]) was -6%; in test [5] (setting [8]) it was -63%; in test [5] (at 50.0 µM) it was -4.05%; in test [6] (setting [7]), 10%; in test [6] (setting [8]) it was -9%; in test [6] (at 50.0 µM), -15.6%.
In the case of `CCN1/C(=C\c2ccc3cc(C)ccc3[n+]2CC)[Se]c2ccccc21`, the growth inhibition was 98% (active) in test [1] (setting [7]); 98% (active) in test [1] (setting [8]); 99.2% (active) in test [1] (at 50.0 µM); 100% (active) in test [2] (setting [7]); 100% (active) in test [2] (setting [8]); 99.4% (active) in test [2] (at 50.0 µM). The growth inhibition is 95% (active) in test [3] (setting [7]); 99% (active) in test [3] (setting [8]); 99.5% (active) in test [3] (at 50.0 µM); 98% (active) in test [4] (setting [7]); 94% (active) in test [4] (setting [8]); 99.5% (active) in test [4] (at 50.0 µM). Further, the growth inhibition is 95% (active) in test [5] (setting [7]); 99% (active) in test [5] (setting [8]); 97% (active) in test [5] (at 50.0 µM); 99% (active) in test [6] (setting [7]); 99% (active) in test [6] (setting [8]); 99.5% (active) in test [6] (at 50.0 µM).
